Potency data for 37 compounds are collected here from PubChem BioAssay (NCATS).

Results filed as inconclusive are left out. Where a call stands in place of a potency, no number is given. Calls of active or inactive are those of the source. The call rests on the fitted dose curve; in most records, active means well fitted curve in the direction sought with a large enough effect; inconclusive means small, poorly fitted or top-dose-only effect, or another doubt; inactive means no such curve, though single readings can be large; an effect the other way counts as inactive or inconclusive.

Calcium and integrin-binding protein 1 (Homo sapiens), sequence (Q99828 whole entry, looked up): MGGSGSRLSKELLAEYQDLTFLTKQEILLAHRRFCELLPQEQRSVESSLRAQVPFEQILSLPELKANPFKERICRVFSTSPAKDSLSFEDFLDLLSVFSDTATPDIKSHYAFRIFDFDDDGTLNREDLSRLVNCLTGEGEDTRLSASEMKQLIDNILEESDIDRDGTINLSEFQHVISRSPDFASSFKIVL

System in the first assay: not listed separately
As to the kind of experiment: Primary qHTS for inhibitors of La Crosse Virus (LACV) - induced cell death in SH-SY5Y cells (AID 1508616). Further: potency means the concentration at half of the fitted maximal effect. To be noted: SH-SY5Y LACV cytopathicity rescue, ATP luminescence, 6 d; series mostly up to 9.63 µM. Put shortly: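 Screening measures cell viability in LACV-infected SH-SY5Y cultures. Compound was added before virus (0.01 MOI), and ATP was detected by luminescence 6 days later.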
For the compound `CCCC[N+]1(C)C2CC(OC(=O)[C@H](CO)c3ccccc3)CC1C1OC12` (some centres undefined), the Potency result was “inactive”.
The same measure, in the same setting: as for `NCC(O)c1cc(O)c(O)cc1F` (centres undefined), the entry is “inactive”; as for `C[C@H](N)CN1CCc2ccc(Br)cc21`, “inactive”.
As to `COc1ccc2c(c1O)-c1cccc3c1[C@@H](C2)N(C)CC3`, the Potency result was “inactive”.
`CP(=O)(O)C1=CCNCC1`: the Potency entry was “inactive”.
In the case of `CCCN(CCC)[C@H]1CCc2c(F)ccc(O)c2C1`, the Potency result was “inactive”.
Regarding `c1ccc2c(N3CCNCC3)cccc2c1`, the Potency entry is “inactive”.
For `N#C/C(=C/c1ccc(O)c(O)c1)C(N)=S`, the Potency entry is “inactive”.
As for `Nc1ccc(CCN2CCN(c3cccc(C(F)(F)F)c3)CC2)cc1`, the Potency result was “inactive”.
On to `NCCCP(=O)(O)O`, for which the Potency entry was “inactive”.
Regarding `C[N+](C)(C)CC#CCN1CCCC1=O`, the Potency entry was “inactive”.
In the case of `CCCN(CCC)C1CCc2cccc(O)c2C1` (centres undefined), the Potency result was “inactive”.
`CCCN1CCc2cc(O)cc3c2[C@H]1Cc1ccc(O)c(O)c1-3`: the Potency was 2 µM (active).
On the same count and under the same terms, as for `COc1ccc2c(c1)C13CCCCC1C(C2)N(C)CC3` (centres undefined), the entry is “inactive”.
Still for that read-out and setting: as for `CN1CC[C@@]2(C)c3cc(OC(=O)Nc4ccccc4)ccc3N(C)[C@@H]12`, the entry is “inactive”; as for `CC(=O)NBr`, “inactive”.
On the same count and under the same terms, as for `NC(=O)CI`, the entry is “inactive”.
For the compound `CN1C2CCC1CC(OC(c1ccccc1)c1ccccc1N)C2` (centres undefined), the Potency entry is “inactive”.
Take `Cc1sc2ccccc2c1CC1=NCCN1`: the Potency entry is “inactive”.
The same measure, in the same setting: as for `C[N+]1(C)CCOC(O)(c2ccc(-c3ccc(C4(O)C[N+](C)(C)CCO4)cc3)cc2)C1` (centres undefined), the entry is “inactive”.
Take `COC(=O)N1CCN(C(=O)Cc2ccc(Cl)c(Cl)c2)C(CN2CCCC2)C1` (centres undefined): the Potency result was “inactive”.
Consider `COc1ccc2[nH]c3c(c2c1)CCNC3`, for which the Potency entry is “inactive”.
On to `Clc1ccc(N2CC3CCC(C2)N3)nn1`, for which the Potency result is “inactive”.
`N[C@@H](Cn1oc(=O)[nH]c1=O)C(=O)O`: the Potency entry was “inactive”.
On to `NNC(=O)c1ccc(O)cc1`, for which the Potency result was “inactive”.
For the compound `CN(C(=O)Cc1ccc(Cl)c(Cl)c1)C(CN1CCCC1)c1cccc(OCC(=O)O)c1` (centres undefined), the Potency result is “inactive”.
Consider `C=CCN1CCC23c4c5ccc(O)c4O[C@H]2C(=O)CC[C@@]3(O)C1C5` (some centres undefined), for which the Potency entry is “inactive”.

The target of a further assay is Calcium and integrin-binding protein 1 (Homo sapiens) (UniProt Q99828). As to the kind of experiment: Validation qHTS for Identification of Calcium Integrin Binding protein 1 (CIB1) Competitor (AID 1508618). To be noted: CIB1-GST / FITC-alphaIIb peptide fluorescence polarization; series mostly up to 114 µM. An outline of the steps:
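CIB1-GST (1 uM final) in 5 mM HEPES pH 7.4, 125 mM NaCl, 5 mM CaCl2, 0.01% Tween20 was preincubated 15 min at room temperature with compound (up to 114 uM), then FITC-alphaIIb peptide (100 nM) added for 15 min; fluorescence polarization read.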
A general note: Quantitative high-throughput screening tests each substance at several concentrations.
Regarding `CCCC[N+]1(C)C2CC(OC(=O)[C@H](CO)c3ccccc3)CC1C1OC12` (some centres undefined), the Potency result is “inactive”.
For the compound `NCC(O)c1cc(O)c(O)cc1F` (centres undefined), the Potency result was “inactive”.
As for `C[C@H](N)CN1CCc2ccc(Br)cc21`, the Potency result was “inactive”.
Take `COc1ccc2c(c1O)-c1cccc3c1[C@@H](C2)N(C)CC3`: the Potency entry was “inactive”.
In the case of `CP(=O)(O)C1=CCNCC1`, the Potency result is “inactive”.
Turning to `CCCN(CCC)[C@H]1CCc2c(F)ccc(O)c2C1`, the Potency entry was “inactive”.
Take `CCCN(CCC)[C@@H]1CCc2cccc(O)c2C1`: the Potency result is “inactive”.
As to `c1ccc2c(N3CCNCC3)cccc2c1`, the Potency entry is “inactive”.
For `Oc1ccc2c3c1O[C@H]1c4[nH]c5ccccc5c4C[C@@]4(O)C(C2)N(CC2CC2)CCC314` (some centres undefined), the Potency entry was “inactive”.
Take `N#C/C(=C/c1ccc(O)c(O)c1)C(N)=S`: the Potency entry was “inactive”.
Regarding `Nc1ccc(CCN2CCN(c3cccc(C(F)(F)F)c3)CC2)cc1`, the Potency entry was “inactive”.
Still for that read-out and setting: as for `NCCCP(=O)(O)O`, the entry is “inactive”; as for `C[N+](C)(C)CC#CCN1CCCC1=O`, “inactive”.
On the same count and under the same terms, as for `CCCN(CCC)C1CCc2cccc(O)c2C1` (centres undefined), the entry is “inactive”; as for `CCCN1CCc2cc(O)cc3c2[C@H]1Cc1ccc(O)c(O)c1-3`, “inactive”; as for `O=C(NC1CN2CCC1CC2)c1cc2ccoc2cn1` (centres undefined), “inactive”.
On to `COc1ccc2c(c1)C13CCCCC1C(C2)N(C)CC3` (centres undefined), for which the Potency entry is “inactive”.
Regarding `CN1CC[C@@]2(C)c3cc(OC(=O)Nc4ccccc4)ccc3N(C)[C@@H]12`, the Potency entry was “inactive”.
On to `C[C@H]1C2Cc3ccc(O)cc3[C@@]1(C)CCN2CC1CC1`, for which the Potency entry was “inactive”.
With `O=c1ccc2[nH]cc(C3=CCNCC3)c2[nH]1`, the Potency entry is “inactive”.
`CC(=O)NBr`: the Potency result was “inactive”.
Same read-out and setting: as for `NC(=O)CI`, the entry is “inactive”.
Regarding `Nc1cc2c(ncn2CCOCP(=O)(O)O)c(=O)[nH]1`, the Potency entry was “inactive”.
For the compound `CN1C2CCC1CC(OC(c1ccccc1)c1ccccc1N)C2` (centres undefined), the Potency entry was “inactive”.
On to `Cc1sc2ccccc2c1CC1=NCCN1`, for which the Potency result is “inactive”.
On to `C[N+]1(C)CCOC(O)(c2ccc(-c3ccc(C4(O)C[N+](C)(C)CCO4)cc3)cc2)C1` (centres undefined), for which the Potency entry is “inactive”.
Turning to `CCNC(=O)[C@H]1O[C@@H](n2cnc3c(N)ncnc32)[C@H](O)[C@@H]1O`, the Potency entry was “inactive”.
The same measure, in the same setting: as for `CCCn1c(=O)c2[nH]c(C3CCCC3)nc2n(CCCOC(=O)c2ccc(S(=O)(=O)F)cc2)c1=O`, the entry is “inactive”.
In the case of `COC(=O)N1CCN(C(=O)Cc2ccc(Cl)c(Cl)c2)C(CN2CCCC2)C1` (centres undefined), the Potency entry is “inactive”.
Consider `COc1ccc2[nH]c3c(c2c1)CCNC3`, for which the Potency entry was “inactive”.
In the case of `Clc1ccc(N2CC3CCC(C2)N3)nn1`, the Potency result is “inactive”.
As for `N[C@@H](Cn1oc(=O)[nH]c1=O)C(=O)O`, the Potency result was “inactive”.
Take `NNC(=O)c1ccc(O)cc1`: the Potency result was “inactive”.
On to `O=C1/C(=C/c2ccccc2)C[C@@]2(O)[C@H]3Cc4ccc(O)c5c4[C@@]2(CCN3CC2CC2)[C@H]1O5`, for which the Potency result was “inactive”.
On the same count and under the same terms, as for `CN(C(=O)Cc1ccc(Cl)c(Cl)c1)C(CN1CCCC1)c1cccc(OCC(=O)O)c1` (centres undefined), the entry is “inactive”.
For `C=CCN1CCC23c4c5ccc(O)c4O[C@H]2C(=O)CC[C@@]3(O)C1C5` (some centres undefined), the Potency entry was “inactive”.
As for `C[C@@H]1O[C@@H](O[C@H]2C[C@@H](O)[C@]3(CO)[C@@H]4C(CC[C@]3(O)C2)[C@@]2(O)CC[C@H]([C@@H]3COC(=O)C3)[C@@]2(C)C[C@H]4O)[C@H](O)[C@H](O)[C@H]1O` (some centres undefined), the Potency result was “inactive”.
